Results taken from PubChem BioAssay (NCI).
Where “and” joins values, the source holds several entries; their conditions need not be identical. Equal entries are not always repeated. This is part of a sample that, as a whole, favours compounds with a hit. Of some 83,000 tested, about 20% had one in any assay.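 Results are percent growth after 48 hours of single-concentration exposure. 100 means growth as in untreated cells, lower positive values show inhibition; negative values down to -100 show cell death.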 Values without a mark were called inactive. Calls of active or inactive are those of the source. Rule for the calls: active = growth percent below 10; inactive = the rest.

Each molecule was assayed on SW-620 colon (assay: NCI-60 one-dose screen, 48 h (100 = growth as untreated, 0 = no growth, -100 = all killed)). Settings: 10 µM unless noted.
Work on N#CC(C#N)=Cc1cccc(F)c1 yielded a growth of 109%. For CN(C)c1ccc(C=C2C(=O)NC(=O)NC2=O)cc1, the growth was 93.4%. For [N-]=[N+]=CC(=O)CCC(=O)C=[N+]=[N-], the growth was 94.1%. For CC1=C2[C@H]3OC(=O)[C@@H](C)[C@@H]3CC[C@@]2(C)C=CC1=O, the growth was 108%. For O=[N+]([O-])c1ccc2scc3c4ccccc4nc-3c2c1, the growth was -76.4% (active). Cc1cc(NC(=O)NCCCOc2ccc(N3C(N)=NC(N)=NC3(C)C)cc2Cl)ccc1S(=O)(=O)F gave a growth of 18.5%. In the case of Nc1c(Cl)c(Cl)nc(C(=O)O)c1Cl, the growth is reported as 99.1%. Molecule Cn1cc(C(=O)C[n+]2ccccc2)c2ccccc21 has a growth of 106%. Nc1nc(=S)nc(N)[nH]1 gave a growth of 101%. C[C@]12CCC(=O)C[C@@H]1CC[C@@H]1[C@@H]2CC[C@]2(C)[C@@H](OC(=O)N(CCCl)N=O)CC[C@@H]12 was tested, and the growth was 31.7%. NC1CN2CCC1CC2 (stereo not drawn) gave a growth of 99.7%. With O=C(O)C1C(C(=O)O)C2(Cl)C(Cl)=C(Cl)C1(Cl)C2(Cl)Cl (stereo not drawn) the growth was 98.5% and 101%. For O=C1NC(=O)C(=C/C=C/c2ccccc2)C(=O)N1, the growth was -76.4% (active). c1ccc(CCN2CCCCC2)nc1 gave a growth of 112%. O=[N+]([O-])c1cc(Br)c(O)c(Br)c1 was tested, and the growth was 108%. Work on Cc1cc(Br)c([N+](=O)[O-])cc1[N+](=O)[O-] yielded a growth of 23%. C[C@]12CC[C@@H](OC(=O)N(CCCl)N=O)C[C@@H]1CC[C@@H]1[C@@H]2CC[C@]2(C)C(=O)CC[C@@H]12 was tested, and the growth was 52.9%. For CCOC(=O)C1C(C=C(C)C)C1(C)C (stereo not drawn), the growth was 89.3%. In the case of Oc1ccc(O)c(Cl)c1, the growth is reported as 112% and 115%. For CC(C)c1cccc(C(C)C)c1O, the growth was 106% and 112%. Work on N#CC(C#N)=C(C#N)C#N yielded a growth of 104%. For CC(C)CCC1C(=O)NC(=O)NC1=O, the growth was 91.8%. In the case of COc1ccc(N)cc1N, the growth is reported as 107%. With CC1OC(=O)C(C(C)C)NC(=O)C(C(C)C)OC(=O)C(C(C)C)NC(=O)C(C)OC(=O)C(C(C)C)NC(=O)C(C(C)C)OC(=O)C(C(C)C)NC(=O)C(C)OC(=O)C(C(C)C)NC(=O)C(C(C)C)OC(=O)C(C(C)C)NC1=O (stereo not drawn) the growth was 3.61% (active). For CCCCCCCCCCCCCCCCCC1OCC(COC(=O)O[C@@H](C(=O)O[C@H]2C[C@@]3(O)[C@@H](OC(=O)c4ccccc4)[C@@H]4[C@]5(OC(C)=O)CO[C@@H]5C[C@H](O)[C@@]4(C)C(=O)[C@H](OC(C)=O)C(=C2C)C3(C)C)[C@@H](NC(=O)c2ccccc2)c2ccccc2)O1 (stereo partly drawn), the growth was 39.6%. For O=c1[nH]c(=O)[nH]c(=O)[nH]1, the growth was 108%. Work on CC(=O)c1cccc(S(=O)(=O)F)c1 yielded a growth of 105%. CC(=O)Nc1nc2c(s1)C1=CC[C@H]3[C@@H]4CC[C@H](OC(C)=O)[C@@]4(C)CC[C@@H]3[C@@]1(C)CC2 showed a growth of 43.3%. Molecule CC1=CC(=O)CCC12CCOC2=O (stereo not drawn) has a growth of 98.6%. In the case of CCC1CCC(=O)O1 (stereo not drawn), the growth is reported as 111% and 106%. For CN(C)C(=S)SSC(=S)N(C)C, the growth was 69.2% and 98%. In the case of ClC1OC(Cl)(Cl)C(Cl)(Cl)OC1(Cl)Cl (stereo not drawn), the growth is reported as 115%. COc1ccc(N)cc1OC showed a growth of 109%.
